We go through 28 compounds from PubChem BioAssay (NCI).

Compounds without any hit were thinned out: in the full panel of roughly 83,000, 20% have a hit.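 The test compound was applied at a single concentration to cells in 96-well plates for 48 hours, and percent growth was recorded.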 Values without a mark were called inactive. The source made the active and inactive calls. How the source made its calls: active means growth percent below 10; inactive means the rest.

Test systems include T-47D breast; BT-549 breast; MDA-MB-435 melanoma; SW-620 colon; MCF7 breast; HCT-116 colon; KM12 colon; HCC-2998 colon.
What all share (assay): NCI-60 one-dose screen, 48 h (100 = growth as untreated, 0 = no growth, -100 = all killed)
Conditions in all cases: 10 µM unless noted

As to `CCOc1nc(-c2ccccc2)cc2c(O)c(C(=O)N/N=C/c3ccccc3O)[nH]c(=O)c12`, the growth in the assay on T-47D breast was 94%; in the assay with BT-549 breast, 97.8%; in the assay on MDA-MB-435 melanoma, 113%; in the assay on SW-620 colon, 74.9%; with MCF7 breast, 72.8%; with HCT-116 colon, 88.3%. Besides, in the assay on KM12 colon, the growth is 80.6%.
Take `COc1cc(-c2nc(/C=C3/C(=O)Nc4ccccc43)c3ccccn23)cc(OC)c1OC`: the growth was 53.7% in the assay on T-47D breast; 94% in the assay on BT-549 breast; 55.6% in the assay on MDA-MB-435 melanoma; 88.7% with SW-620 colon; 40.1% in the assay with MCF7 breast; 67.2% in the assay on HCT-116 colon. The growth in the assay on HCC-2998 colon is 78.1%; in the assay with KM12 colon, 47.6%.
With `O=C(CCl)NC1c2ccccc2Oc2ccccc21`, the growth in the assay on T-47D breast was 65.9%; with BT-549 breast, 55.2%; in the assay with MDA-MB-435 melanoma it was 62.7%; with SW-620 colon, 57.1%; in the assay with MCF7 breast, 45.8%; with HCT-116 colon, 45.9%. Moreover, the values for the growth with HCC-2998 colon and in the assay with KM12 colon were 111% and 82.6%, respectively.
Take `CCCCCCCCCC(C)NC(=O)CCl` (stereo not drawn): the growth with T-47D breast was 82.6%; in the assay on BT-549 breast, 88.8%; in the assay on MDA-MB-435 melanoma it was 96.3%; in the assay on SW-620 colon it was 103%; in the assay on MCF7 breast it was 86.2%; with HCT-116 colon it was 95.7%. In addition, the results for the growth in the assay with HCC-2998 colon and in the assay on KM12 colon were 103% and 101%, respectively.
`O=c1[nH]c(=S)[nH]c(O)c1/C=C1\C=Nc2ccccc21`: the growth in the assay with T-47D breast was 98.4%; in the assay on BT-549 breast it was 76.9%; in the assay on MDA-MB-435 melanoma, 47.3%; in the assay with SW-620 colon, 36.2%; in the assay with MCF7 breast, 62.2%; with HCT-116 colon, 39.5%. Besides, the growth with HCC-2998 colon is 99.6%; in the assay with KM12 colon, 47.7%.
As for `CCCCCCC(C)N(CC(C)(C)O)C(=O)c1ccc([N+](=O)[O-])cc1` (stereo not drawn), the growth in the assay with T-47D breast was 88.2%; in the assay on BT-549 breast, 99%; with MDA-MB-435 melanoma, 104%; in the assay on SW-620 colon, 95.8%; in the assay on MCF7 breast, 97.6%; in the assay on HCT-116 colon it was 91.3%. Moreover, the growth was 115% in the assay on HCC-2998 colon and 103% in the assay on KM12 colon.
With `CCCC[N+](C)(N)CCCC`, the growth was 87.9% in the assay with T-47D breast; 90.9% in the assay with BT-549 breast; 102% in the assay on MDA-MB-435 melanoma; 101% with SW-620 colon; 97.7% in the assay on MCF7 breast; 97.7% in the assay on HCT-116 colon. For the same compound, the values for the growth with HCC-2998 colon and with KM12 colon were 111% and 105%, respectively.
As for `O=S(=O)(Cc1cccc2c(CS(=O)(=O)c3ccc(Cl)cc3)cccc12)c1ccc(Cl)cc1`, the growth is 100% in the assay with T-47D breast; 105% with BT-549 breast; 77.7% with MDA-MB-435 melanoma; 88.5% in the assay on SW-620 colon; 85.4% in the assay with MCF7 breast; 95.5% with HCT-116 colon. Moreover, the growth with HCC-2998 colon was 101%; with KM12 colon it was 88.1%.
Take `CC(=O)c1ccc2c(c1)c1ccccc1n2C`: the growth in the assay with T-47D breast is 103%; in the assay with BT-549 breast it was 96.1%; with MDA-MB-435 melanoma it was 99.3%; in the assay with SW-620 colon it was 113%; in the assay on MCF7 breast, 86.4%; in the assay with HCT-116 colon, 96.7%. Also, the results for the growth in the assay on HCC-2998 colon and in the assay with KM12 colon were 100% and 97.9%, respectively.
On to `Cc1ccc2c(O)c(O)cc(NC(C)CCCN)c2n1` (stereo not drawn), for which the growth in the assay on T-47D breast is 63.3%; in the assay on BT-549 breast, 91.1%; with MDA-MB-435 melanoma, 114%; in the assay on SW-620 colon it was 73.2%; in the assay on MCF7 breast, 13.3%; in the assay on HCT-116 colon, 34.7%. Also, the growth in the assay with HCC-2998 colon was 60.4%; with KM12 colon it was 109%.
Regarding `COC(=O)[C@H](Cc1cn(C)cn1)NC(=O)[C@@H](NC(=O)Nc1cc(C(F)(F)F)cc(C(F)(F)F)c1)C(C)(C)C`, the growth was -63.9% [100 µM] (active) with T-47D breast; -90.4% [100 µM] (active) in the assay with BT-549 breast; -89.3% [100 µM] (active) in the assay on MDA-MB-435 melanoma; -46.4% [100 µM] (active) in the assay with SW-620 colon; -59.2% [100 µM] (active) with MCF7 breast; -91.5% [100 µM] (active) with HCT-116 colon. Moreover, the growth in the assay on HCC-2998 colon is -94.2% [100 µM] (active); in the assay with KM12 colon it was -88.7% [100 µM] (active).
On to `CCCCCCCCCC[N+](C)(C)N`, for which the growth is 96.7% with T-47D breast; 84.2% in the assay on BT-549 breast; 91.9% in the assay on MDA-MB-435 melanoma; 102% in the assay with SW-620 colon; 98% in the assay with MCF7 breast; 95.5% in the assay on HCT-116 colon. Also, the growth with HCC-2998 colon is 98.5%; in the assay with KM12 colon, 99.8%.
`COc1ccc(-c2nc(Nc3nc4ccccc4[nH]3)nc(N)c2C#N)cc1`: the growth is 97.1% with T-47D breast; 86.4% in the assay on BT-549 breast; 117% with MDA-MB-435 melanoma; 108% with SW-620 colon; 90.2% with MCF7 breast; 93.8% in the assay on HCT-116 colon. Besides, in the assay on KM12 colon, the growth is 108%.
For the compound `CCN(CC)CCOC(=O)c1cccnc1`, the growth in the assay on T-47D breast is 96.6%; in the assay with BT-549 breast, 105%; in the assay on MDA-MB-435 melanoma it was 96.3%; with SW-620 colon it was 103%; with MCF7 breast, 95.1%; in the assay on HCT-116 colon, 98.1%. The growth in the assay on KM12 colon is 103%.
Consider `CC1CCCCC[N+]12CCCC2` (stereo not drawn), for which the growth in the assay with T-47D breast was 107%; in the assay on BT-549 breast, 107%; in the assay with MDA-MB-435 melanoma, 100%; with SW-620 colon, 107%; in the assay with MCF7 breast it was 97.2%; in the assay on HCT-116 colon it was 109%. Moreover, the growth in the assay on HCC-2998 colon is 117%; in the assay on KM12 colon, 106%.
For `Nc1nc2c(c3cnccc13)C(c1cccc(Br)c1)Cc1cnccc1-2` (stereo not drawn), the growth was 43.9% in the assay with T-47D breast; -15.6% (active) in the assay with BT-549 breast; -37.2% (active) in the assay on MDA-MB-435 melanoma; 25.9% in the assay on SW-620 colon; 11.5% in the assay with MCF7 breast; 3.93% (active) in the assay on HCT-116 colon. The growth in the assay with HCC-2998 colon is 34.8%; in the assay on KM12 colon it was 13.2%.
`CN1NC(c2ccccc2)NN(C)C1=O`: the growth in the assay with T-47D breast is 95.7%; in the assay on BT-549 breast it was 109%; in the assay with MDA-MB-435 melanoma it was 102%; in the assay with SW-620 colon it was 91.1%; in the assay on MCF7 breast, 96.3%; with HCT-116 colon, 101%. For the same compound, the growth in the assay with HCC-2998 colon was 103%; with KM12 colon, 118%.
As for `CCCCCCNC(=O)Oc1ccc(/C(=C(/C)Cc2ccc(OC)cc2)c2ccc(OCCN3CCCCC3)cc2)cc1`, the growth in the assay with T-47D breast was 42%; in the assay on BT-549 breast, 92.5%; in the assay with MDA-MB-435 melanoma it was 91.5%; in the assay on SW-620 colon, 84.6%; in the assay with MCF7 breast it was 30.6%; in the assay on HCT-116 colon it was 63.7%. The growth with HCC-2998 colon is 94.9%; in the assay on KM12 colon, 85.6%.
Regarding `O=C(Nc1ccc(Cl)c(Cl)c1)O/N=C\c1c(Cl)ccc([N+](=O)[O-])c1Cl`, the growth with T-47D breast was -46.8% (active); in the assay with BT-549 breast, -6.07% (active); in the assay with MDA-MB-435 melanoma, -31% (active); in the assay with SW-620 colon, -79.3% (active); with MCF7 breast it was -62.9% (active); with HCT-116 colon, -83.5% (active). The growth in the assay with HCC-2998 colon is -64.7% (active); with KM12 colon, -71.8% (active).
With `O=C1/C(=C/c2ccc(Cl)cc2)CCC/C1=C\c1ccc(Cl)cc1`, the growth was 79.6% in the assay on T-47D breast; 97% with BT-549 breast; 15.9% with MDA-MB-435 melanoma; 30.6% in the assay with SW-620 colon; 17.3% in the assay on MCF7 breast; -42.6% (active) in the assay on HCT-116 colon. For the same compound, the growth in the assay with HCC-2998 colon is 28.6%; with KM12 colon, 18.7%.
Turning to `Brc1c(-c2ccncc2)nc2n1CCS2`, the growth was 100% with T-47D breast; 105% in the assay on BT-549 breast; 94% in the assay on MDA-MB-435 melanoma; 105% with SW-620 colon; 110% with MCF7 breast; 85% with HCT-116 colon. Also, the growth in the assay with HCC-2998 colon and with KM12 colon was 116% throughout.
Consider `CC(=O)/C(=C/c1ccc(-c2ccccc2)cc1)C(=O)c1ccccc1`, for which the growth in the assay on T-47D breast is 48.6%; in the assay on BT-549 breast, 89.5%; in the assay with MDA-MB-435 melanoma it was 80.9%; in the assay with SW-620 colon, 85.5%; with MCF7 breast, 39.6%; with HCT-116 colon it was 57.6%. The growth in the assay with HCC-2998 colon is 98.9%; in the assay on KM12 colon it was 80.5%.
For the compound `N=C(N)c1ccc(-c2ccc(-c3cc(Cl)cc(Cl)c3)s2)cc1`, the growth in the assay with T-47D breast is -54% (active); with BT-549 breast, -45.7% (active); in the assay with MDA-MB-435 melanoma, -90.2% (active); in the assay on SW-620 colon, -70.9% (active); in the assay on MCF7 breast it was -72.5% (active); in the assay with HCT-116 colon, -78.7% (active). For the same compound, the growth is -65.2% (active) in the assay on HCC-2998 colon and -77.4% (active) in the assay on KM12 colon.
In the case of `CCCCCSc1ccc2nc(NC(=O)OCCC)sc2c1`, the growth with T-47D breast is 38.1%; in the assay with BT-549 breast, 34.2%; with MDA-MB-435 melanoma, -40.5% (active); with SW-620 colon, 22.9%; with MCF7 breast, 14.3%; in the assay with HCT-116 colon it was 25.3%. Also, the values for the growth in the assay with HCC-2998 colon and in the assay with KM12 colon were 74% and 24.9%, respectively.
With `COc1cc2cc3cc4cc(OC)c(OC)cc4c(C)[n+]3cc2cc1OC` (tested in a mixture with another compound), the growth was 91.7% in the assay with T-47D breast; 85.5% in the assay on BT-549 breast; 71% in the assay with MDA-MB-435 melanoma; 83.2% with SW-620 colon; 67.6% in the assay with MCF7 breast; 102% in the assay with HCC-2998 colon. Moreover, the growth with KM12 colon is 80.4%.
Regarding `O=C(CN1C(=O)NC(c2ccccc2)(c2ccccc2)C1=O)c1ccc(N2CCCC2)cc1`, the growth is 81.2% with T-47D breast; 66.4% in the assay with BT-549 breast; -4.2% (active) with MDA-MB-435 melanoma; 70.2% with SW-620 colon; 49.8% with MCF7 breast; 66% in the assay on HCT-116 colon. The figures for the growth in the assay on HCC-2998 colon and with KM12 colon were 101% and 65.8%, respectively.
Regarding `Oc1ccccc1\C=N/N=C/C=C/c1ccccc1`, the growth with T-47D breast was 76.9%; in the assay on BT-549 breast, 91.4%; with SW-620 colon, 106%; in the assay on MCF7 breast it was 81.4%; in the assay on HCT-116 colon it was 103%; in the assay on HCC-2998 colon, 95.3%. Also, the growth in the assay on KM12 colon was 92.8%.
As for `CC(O)CCC(C)[N+](=O)[O-]` (stereo not drawn), the growth in the assay with T-47D breast is 103%; with BT-549 breast, 106%; in the assay on SW-620 colon, 104%; in the assay on MCF7 breast, 101%; with HCT-116 colon, 109%; in the assay with HCC-2998 colon it was 126%. Moreover, the growth with KM12 colon was 103%.
